Among the data in publication PMC11006913 are binding signal values, retold here.

Residue numbers refer to the chain shown, from its start.

Holding throughout (experiment): PBM; 200 nM protein, PBS
Common to all, as to details: dsDNA, one strand shown

For experiment [1], the target named is HOXB4 (Homo sapiens, UniProt P17483 148-234).
The target in experiment [2] is T1, VENTX (Homo sapiens, UniProt O95231 78-163, R121Q).
T1 sequence: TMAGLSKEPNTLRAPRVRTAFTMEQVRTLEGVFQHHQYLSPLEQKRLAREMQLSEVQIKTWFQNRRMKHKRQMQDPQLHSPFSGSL

In experiment [3] the target is HOXA4 (Homo sapiens, UniProt Q00056 201-287, W262R).
Chain of HOXA4 (Homo sapiens, UniProt Q00056 201-287, W262R) (Q00056 201-287 W262R): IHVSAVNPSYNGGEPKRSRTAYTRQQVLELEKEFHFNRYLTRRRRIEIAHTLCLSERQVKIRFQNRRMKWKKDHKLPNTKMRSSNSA
For experiment [4], the target named is T2, VENTX (Homo sapiens, UniProt O95231 78-163, Y115F).
T2 sequence: T1 sequence with Y38F, Q44R

The target of experiment [5] is HOXA2 (Homo sapiens, UniProt O43364 129-215, R185T).
Chain of HOXA2 (Homo sapiens, UniProt O43364 129-215, R185T) (O43364 129-215 R185T): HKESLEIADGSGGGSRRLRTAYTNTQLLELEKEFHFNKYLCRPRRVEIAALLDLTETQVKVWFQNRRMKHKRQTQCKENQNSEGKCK
Experiment [6] addresses HOXA4 (Homo sapiens, UniProt Q00056 201-287, R217L).
In experiment [7] the target is HOXB4 (Homo sapiens, UniProt P17483 148-234, V174I).
Chain of HOXB4 (Homo sapiens, UniProt P17483 148-234, V174I) (P17483 148-234 V174I): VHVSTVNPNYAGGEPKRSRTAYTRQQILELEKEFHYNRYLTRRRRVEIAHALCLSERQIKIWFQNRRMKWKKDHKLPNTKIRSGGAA
Experiment [8] concerns the target HOXA2 (Homo sapiens, UniProt O43364 129-215, R185K).
Experiment [9] deals with HOXA4 (Homo sapiens, UniProt Q00056 201-287).
Chain of HOXA4 (Homo sapiens, UniProt Q00056 201-287) (Q00056 201-287): as the sequence (Q00056 201-287 W262R) above, with R62W counted along it
Experiment [10] has as its target VAX1 (Homo sapiens, UniProt Q5SQQ9 86-172).
Experiment [11] addresses VAX1 (Homo sapiens, UniProt Q5SQQ9 86-172, T142I).
The target in experiment [12] is HOXA2 (Homo sapiens, UniProt O43364 129-215, Y150S).
Chain of HOXA2 (Homo sapiens, UniProt O43364 129-215, Y150S) (O43364 129-215 Y150S): as the sequence (O43364 129-215 R185T) above, with Y22S, T57R counted along it
The target in experiment [13] is HOXA4 (Homo sapiens, UniProt Q00056 201-287, W262F).
Chain of HOXA4 (Homo sapiens, UniProt Q00056 201-287, W262F) (Q00056 201-287 W262F): as the sequence (Q00056 201-287 W262R) above, with R62F counted along it
The target of experiment [14] is HOXA2 (Homo sapiens, UniProt O43364 129-215).
Chain of HOXA2 (Homo sapiens, UniProt O43364 129-215) (O43364 129-215): as the sequence (O43364 129-215 R185T) above, with T57R counted along it
Experiment [15] addresses VAX1 (Homo sapiens, UniProt Q5SQQ9 86-172, K157R).

Chain of HOXA4 (Homo sapiens, UniProt Q00056 201-287, R217L) (Q00056 201-287 R217L): as the sequence (Q00056 201-287 W262R) above, with R17L, R62W counted along it
Chain of HOXB4 (Homo sapiens, UniProt P17483 148-234) (P17483 148-234): as the sequence (P17483 148-234 V174I) above, with I27V counted along it
Chain of VAX1 (Homo sapiens, UniProt Q5SQQ9 86-172) (Q5SQQ9 86-172): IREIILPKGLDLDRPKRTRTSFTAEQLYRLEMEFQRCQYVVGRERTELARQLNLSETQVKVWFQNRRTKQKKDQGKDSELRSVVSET
Chain of VAX1 (Homo sapiens, UniProt Q5SQQ9 86-172, T142I) (Q5SQQ9 86-172 T142I): as the sequence (Q5SQQ9 86-172) above, with T57I counted along it
Chain of HOXA2 (Homo sapiens, UniProt O43364 129-215, R185K) (O43364 129-215 R185K): as the sequence (O43364 129-215 R185T) above, with T57K counted along it
Chain of VAX1 (Homo sapiens, UniProt Q5SQQ9 86-172, K157R) (Q5SQQ9 86-172 K157R): as the sequence (Q5SQQ9 86-172) above, with K72R counted along it

Take ACTAATGG: the binding signal with HOXB4 [1] is 12.9 upbm affinity estimate (log intensity, higher = more binding, comparable within an allelic series); in the experiment with VENTX [2], 12.2 upbm affinity estimate (log intensity, higher = more binding, comparable within an allelic series); in the experiment with HOXA4 [3], 10.5 upbm affinity estimate (log intensity, higher = more binding, comparable within an allelic series); with VENTX [4], 11.9 upbm affinity estimate (log intensity, higher = more binding, comparable within an allelic series); in the experiment with HOXA2 [5] it was 12.2 upbm affinity estimate (log intensity, higher = more binding, comparable within an allelic series); with HOXA4 [6], 11.5 upbm affinity estimate (log intensity, higher = more binding, comparable within an allelic series). Further, the binding signal in the experiment with HOXB4 [7] was 13.5 upbm affinity estimate (log intensity, higher = more binding, comparable within an allelic series); with HOXA2 [8], 13 upbm affinity estimate (log intensity, higher = more binding, comparable within an allelic series); with HOXA4 [9], 13.5 upbm affinity estimate (log intensity, higher = more binding, comparable within an allelic series); with VAX1 [10], 12.7 upbm affinity estimate (log intensity, higher = more binding, comparable within an allelic series); in the experiment with VAX1 [11], 12.1 upbm affinity estimate (log intensity, higher = more binding, comparable within an allelic series); with HOXA2 [12], 10.8 upbm affinity estimate (log intensity, higher = more binding, comparable within an allelic series). Also, the binding signal was 11.3 upbm affinity estimate (log intensity, higher = more binding, comparable within an allelic series) in the experiment with HOXA4 [13]; 12.1 upbm affinity estimate (log intensity, higher = more binding, comparable within an allelic series) with HOXA2 [14]; 12.3 upbm affinity estimate (log intensity, higher = more binding, comparable within an allelic series) with VAX1 [15].
As for GTTAATGA, the binding signal was 13.3 upbm affinity estimate (log intensity, higher = more binding, comparable within an allelic series) in the experiment with HOXB4 [1]; 11.9 upbm affinity estimate (log intensity, higher = more binding, comparable within an allelic series) with VENTX [2]; 10.7 upbm affinity estimate (log intensity, higher = more binding, comparable within an allelic series) with HOXA4 [3]; 11.9 upbm affinity estimate (log intensity, higher = more binding, comparable within an allelic series) in the experiment with VENTX [4]; 13.1 upbm affinity estimate (log intensity, higher = more binding, comparable within an allelic series) in the experiment with HOXA2 [5]; 12.7 upbm affinity estimate (log intensity, higher = more binding, comparable within an allelic series) with HOXA4 [6]. Further, the binding signal with HOXB4 [7] was 14 upbm affinity estimate (log intensity, higher = more binding, comparable within an allelic series); with HOXA2 [8], 13.5 upbm affinity estimate (log intensity, higher = more binding, comparable within an allelic series); with HOXA4 [9], 14.1 upbm affinity estimate (log intensity, higher = more binding, comparable within an allelic series); in the experiment with VAX1 [10], 13.5 upbm affinity estimate (log intensity, higher = more binding, comparable within an allelic series); in the experiment with VAX1 [11], 13.4 upbm affinity estimate (log intensity, higher = more binding, comparable within an allelic series); in the experiment with HOXA2 [12], 10.9 upbm affinity estimate (log intensity, higher = more binding, comparable within an allelic series). Moreover, the binding signal with HOXA4 [13] was 12.3 upbm affinity estimate (log intensity, higher = more binding, comparable within an allelic series); with HOXA2 [14], 12.8 upbm affinity estimate (log intensity, higher = more binding, comparable within an allelic series); with VAX1 [15], 13.3 upbm affinity estimate (log intensity, higher = more binding, comparable within an allelic series).
As to GACCAGGC, the binding signal with HOXB4 [1] is 7.9 upbm affinity estimate (log intensity, higher = more binding, comparable within an allelic series); in the experiment with VENTX [2], 8.15 upbm affinity estimate (log intensity, higher = more binding, comparable within an allelic series); in the experiment with VENTX [4], 8.13 upbm affinity estimate (log intensity, higher = more binding, comparable within an allelic series); with HOXB4 [7], 7.99 upbm affinity estimate (log intensity, higher = more binding, comparable within an allelic series).
For the sequence ACATTAAT, the binding signal was 13 upbm affinity estimate (log intensity, higher = more binding, comparable within an allelic series) in the experiment with HOXB4 [1]; 10.6 upbm affinity estimate (log intensity, higher = more binding, comparable within an allelic series) with HOXA4 [3]; 12.3 upbm affinity estimate (log intensity, higher = more binding, comparable within an allelic series) with HOXA2 [5]; 12 upbm affinity estimate (log intensity, higher = more binding, comparable within an allelic series) with HOXA4 [6]; 13.6 upbm affinity estimate (log intensity, higher = more binding, comparable within an allelic series) with HOXB4 [7]; 13.2 upbm affinity estimate (log intensity, higher = more binding, comparable within an allelic series) with HOXA2 [8]. Moreover, the binding signal with HOXA4 [9] is 13.6 upbm affinity estimate (log intensity, higher = more binding, comparable within an allelic series); with HOXA2 [12], 11 upbm affinity estimate (log intensity, higher = more binding, comparable within an allelic series); with HOXA4 [13], 11.4 upbm affinity estimate (log intensity, higher = more binding, comparable within an allelic series); with HOXA2 [14], 12.1 upbm affinity estimate (log intensity, higher = more binding, comparable within an allelic series).
TCATTAAA: the binding signal with HOXB4 [1] is 13.1 upbm affinity estimate (log intensity, higher = more binding, comparable within an allelic series); with HOXA4 [3], 10.8 upbm affinity estimate (log intensity, higher = more binding, comparable within an allelic series); with HOXA2 [5], 12.5 upbm affinity estimate (log intensity, higher = more binding, comparable within an allelic series); in the experiment with HOXA4 [6], 12.5 upbm affinity estimate (log intensity, higher = more binding, comparable within an allelic series); in the experiment with HOXB4 [7] it was 13.8 upbm affinity estimate (log intensity, higher = more binding, comparable within an allelic series); with HOXA2 [8], 13.1 upbm affinity estimate (log intensity, higher = more binding, comparable within an allelic series). For the same sequence, the binding signal with HOXA4 [9] is 13.9 upbm affinity estimate (log intensity, higher = more binding, comparable within an allelic series); in the experiment with VAX1 [10] it was 13 upbm affinity estimate (log intensity, higher = more binding, comparable within an allelic series); with VAX1 [11], 13 upbm affinity estimate (log intensity, higher = more binding, comparable within an allelic series); in the experiment with HOXA2 [12] it was 10.9 upbm affinity estimate (log intensity, higher = more binding, comparable within an allelic series); with HOXA4 [13] it was 11.9 upbm affinity estimate (log intensity, higher = more binding, comparable within an allelic series); in the experiment with HOXA2 [14], 12.3 upbm affinity estimate (log intensity, higher = more binding, comparable within an allelic series). Moreover, the binding signal in the experiment with VAX1 [15] was 12.9 upbm affinity estimate (log intensity, higher = more binding, comparable within an allelic series).
For TCCATTAA, the binding signal with HOXB4 [1] is 13 upbm affinity estimate (log intensity, higher = more binding, comparable within an allelic series); with VENTX [2], 11.7 upbm affinity estimate (log intensity, higher = more binding, comparable within an allelic series); with HOXA4 [3] it was 10.5 upbm affinity estimate (log intensity, higher = more binding, comparable within an allelic series); with HOXA4 [6] it was 11.9 upbm affinity estimate (log intensity, higher = more binding, comparable within an allelic series); with HOXB4 [7], 13.6 upbm affinity estimate (log intensity, higher = more binding, comparable within an allelic series); with HOXA4 [9], 13.7 upbm affinity estimate (log intensity, higher = more binding, comparable within an allelic series). The binding signal was 12.8 upbm affinity estimate (log intensity, higher = more binding, comparable within an allelic series) in the experiment with VAX1 [10]; 12.2 upbm affinity estimate (log intensity, higher = more binding, comparable within an allelic series) with VAX1 [11]; 11.4 upbm affinity estimate (log intensity, higher = more binding, comparable within an allelic series) with HOXA4 [13]; 12.2 upbm affinity estimate (log intensity, higher = more binding, comparable within an allelic series) with VAX1 [15].
Regarding GGTCATTA, the binding signal with HOXB4 [1] is 13.3 upbm affinity estimate (log intensity, higher = more binding, comparable within an allelic series); in the experiment with VENTX [2], 11.8 upbm affinity estimate (log intensity, higher = more binding, comparable within an allelic series); with HOXA4 [3] it was 10.6 upbm affinity estimate (log intensity, higher = more binding, comparable within an allelic series); with VENTX [4], 11.8 upbm affinity estimate (log intensity, higher = more binding, comparable within an allelic series); with HOXA2 [5] it was 13 upbm affinity estimate (log intensity, higher = more binding, comparable within an allelic series); in the experiment with HOXA4 [6] it was 12.5 upbm affinity estimate (log intensity, higher = more binding, comparable within an allelic series). For the same sequence, the binding signal with HOXB4 [7] is 14 upbm affinity estimate (log intensity, higher = more binding, comparable within an allelic series); with HOXA2 [8] it was 13.7 upbm affinity estimate (log intensity, higher = more binding, comparable within an allelic series); in the experiment with HOXA4 [9] it was 13.9 upbm affinity estimate (log intensity, higher = more binding, comparable within an allelic series); with VAX1 [10], 13.6 upbm affinity estimate (log intensity, higher = more binding, comparable within an allelic series); in the experiment with VAX1 [11], 13.5 upbm affinity estimate (log intensity, higher = more binding, comparable within an allelic series); with HOXA2 [12] it was 10.9 upbm affinity estimate (log intensity, higher = more binding, comparable within an allelic series). The binding signal was 11.9 upbm affinity estimate (log intensity, higher = more binding, comparable within an allelic series) with HOXA4 [13]; 12.8 upbm affinity estimate (log intensity, higher = more binding, comparable within an allelic series) in the experiment with HOXA2 [14]; 13.6 upbm affinity estimate (log intensity, higher = more binding, comparable within an allelic series) with VAX1 [15].
Turning to CCGGACCA, the binding signal with HOXB4 [1] is 7.72 upbm affinity estimate (log intensity, higher = more binding, comparable within an allelic series); in the experiment with HOXB4 [7] it was 7.8 upbm affinity estimate (log intensity, higher = more binding, comparable within an allelic series).
Turning to CGCCGAAG, the binding signal in the experiment with HOXB4 [1] is 7.84 upbm affinity estimate (log intensity, higher = more binding, comparable within an allelic series); with HOXB4 [7], 7.65 upbm affinity estimate (log intensity, higher = more binding, comparable within an allelic series).
Take CGAGGCAC: the binding signal in the experiment with HOXB4 [1] was 7.73 upbm affinity estimate (log intensity, higher = more binding, comparable within an allelic series); with HOXB4 [7], 7.43 upbm affinity estimate (log intensity, higher = more binding, comparable within an allelic series).
For CGGCGGTC, the binding signal with HOXB4 [1] was 7.42 upbm affinity estimate (log intensity, higher = more binding, comparable within an allelic series); with HOXA4 [3] it was 9.72 upbm affinity estimate (log intensity, higher = more binding, comparable within an allelic series); in the experiment with HOXA4 [6], 9.69 upbm affinity estimate (log intensity, higher = more binding, comparable within an allelic series); in the experiment with HOXB4 [7] it was 7.32 upbm affinity estimate (log intensity, higher = more binding, comparable within an allelic series); in the experiment with HOXA4 [9], 9.77 upbm affinity estimate (log intensity, higher = more binding, comparable within an allelic series); with HOXA4 [13], 9.76 upbm affinity estimate (log intensity, higher = more binding, comparable within an allelic series).
